Results published in PubChem BioAssay.
Several values for one entry are separate records, joined by “and”; a condition that tells them apart may be missing. Identical values can stand only once. For some of these results: Results with a measured potency or affinity are listed apart. Activity calls are given as the source filed them. Unless noted, no rule for the calls is given here.

Experiments:
[1] = P. berghei load reduction in hepatocytes – cell-based, HepG2, luciferase luminescence, HepG2 viability, primary screen (AID 624349; in the data active = parasite load remaining mostly below about 12%, no sharp cut-off; inactive = mostly above about 10%;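 also: 100% = mean of DMSO negative control wells on the same plate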); settings: P. berghei liver stage in HepG2, luciferase luminescence, concentration not given here; parasite load remaining: stronger effect = lower value; viability: measured here: HepG2 viability without parasites
[2] = test system: Hepatitis C virus NS3 helicase; experiment: blockers of NS3h binding to ssDNA – biochemical, fluorescence polarization, LOPAC1280 library, primary screen (AID 687035; in the data active = inhibition above about 37%); settings: Purified HCV NS3 helicase, Cy5-dT15 ssDNA binding fluorescence polarization; stronger effect = higher value; concentration not given here
[3] = compounds altering Cy5-DNA-NS3h complex signal – biochemical, LOPAC1280, artefact control for HCV NS3 helicase inhibitor project (AID 687037); settings: Cy5-DNA-NS3h complex fluorescence interference counterscreen
[4] = Wnt pathway potentiators raising nuclear beta-catenin – imaging, WNT3A-conditioned medium, mouse C2C12, NPC library, primary screen (AID 1117326; in the data active = nuclear beta-catenin stimulation mostly above about 4.2%, no sharp cut-off; inactive = mostly below about 10%); settings: stronger effect = higher value
[5] = stimulators of insulin release from INS-1E, primary screen, cell-based, 5 mM glucose, NPC library (AID 1117329;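 active = compound raises insulin release from rat beta cells at 5 mM glucose, no numeric limit stated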); settings: rat INS-1E insulin secretion, at 10 µM, stronger effect = higher value
[6] = growth inhibition of GSK3B-pretreated HCT116 cells – cell-based, CellTiter-Glo, 0.2 to 20 µM (AID 1117336;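 active = compounds lowering colon cancer cell viability after pretreatment blocking the GSK3B kinase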); settings: HCT116 viability after GSK3B inhibitor, at 20 µM, stronger effect = higher value
[7] = inhibition of endothelial tube formation, primary screen, imaging, VEGF stimulated, CD31 staining, tube area, NPC library (AID 1117340;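 active = compound that reduces growth-factor-driven endothelial tube area in a mixed cell culture, no cutoff stated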); settings: VEGF-stimulated ADSC/ECFC co-culture, at 10 µM, stronger effect = higher value
[8] = GLP1 release stimulators, primary, NCI-H716, NPC library (AID 1117341;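 active = compound raises GLP1 secretion from the human gut endocrine cells, with no numeric limit stated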); settings: NCI-H716 cells, at 10 µM, stronger effect = higher value
[9] = HCT116 colon cancer cell growth inhibition, primary screen, CellTiter-Glo luminescence, NPC library (AID 1117342;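 active = compounds that lower survival of HCT116 colon cancer cells in the luminescence readout, no numeric limit stated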); settings: at 20 µM (top of the series)
[10] = reduced SW480 viability measured with CellTiter-Glo, NPC library, primary (AID 1117343;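 active = compounds that lower viability of the colon cancer cells in the luminescence readout, with no numeric limit stated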); settings: CellTiter-Glo luminescence; at 20 µM (top of the series)
[11] = NPC library primary testing for decreased DLD-1 cell viability via CellTiter-Glo (AID 1117346;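 active = compounds that lower survival of DLD-1 colon cancer cells in the luminescence readout, no cutoff given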); settings: DLD-1 viability, CellTiter-Glo luminescence; at 20 µM (top of the series)
[12] = signal quenchers or enhancers, Cy5 substrate/SSB – biochemical, NIH Clinical Collection, E. coli SSB, artefact control for HCV NS3 helicase inhibitor project (AID 743268); settings: Cy5-oligo bound E. coli SSB, fluorescence interference
[13] = test system: Hepatitis C virus NS3 helicase; experiment: blockers of NS3h binding to DNA – biochemical, fluorescence polarization, NIH Clinical Collection, primary screen (AID 743270); settings: NS3 helicase binding to Cy5-dT15 DNA, stronger effect = higher value, concentration not given here
[14] = biological target: Single-stranded DNA-binding protein (Escherichia coli (strain K12)) (UniProt P0AGE0); experiment: SSB-ssDNA binding inhibitors – biochemical, fluorescence polarization, NIH Clinical Collection, counter-screen for HCV NS3 helicase inhibitor project (AID 743271; in the data active = inhibition above about 28%); settings: E. coli SSB-DNA binding, stronger effect = higher value, concentration not given here
[15] = compounds distorting NS3 helicase fluorescence signal – biochemical, NIH Clinical Collection, artefact control for HCV NS3 helicase inhibitor project (AID 743272); settings: fluorescence interference counterscreen, HCV NS3 helicase assay; stronger effect = lower value;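 also: HCV NS3 helicase with a Cy5 labelled single stranded DNA probe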
[16] = test system: Neuropilin-2 / VEGF-C interaction (human); experiment: small molecules blocking Neuropilin-2/VEGF-C interaction – biochemical, microplate binding format, z-score (AID 743281); settings: microplate NRP2/VEGF-C binding assay; stronger effect = lower value
[17] = biological target: Calcium-dependent protein kinase 1 (Plasmodium falciparum (isolate 3D7)) (UniProt P62344); experiment: PfCDPK1 kinase inhibitors, biochemical, TCAMS library (AID 1159585; cut-off not given, nearly all actives have IC50 up to about 0.98 µM;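 also: inhibitors leave more ATP so luminescence rises with inhibition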); settings: recombinant PfCDPK1, Kinase-Glo ATP depletion luminescence
Chain of Calcium-dependent protein kinase 1 (Plasmodium falciparum (isolate 3D7)) (P62344 whole entry, looked up): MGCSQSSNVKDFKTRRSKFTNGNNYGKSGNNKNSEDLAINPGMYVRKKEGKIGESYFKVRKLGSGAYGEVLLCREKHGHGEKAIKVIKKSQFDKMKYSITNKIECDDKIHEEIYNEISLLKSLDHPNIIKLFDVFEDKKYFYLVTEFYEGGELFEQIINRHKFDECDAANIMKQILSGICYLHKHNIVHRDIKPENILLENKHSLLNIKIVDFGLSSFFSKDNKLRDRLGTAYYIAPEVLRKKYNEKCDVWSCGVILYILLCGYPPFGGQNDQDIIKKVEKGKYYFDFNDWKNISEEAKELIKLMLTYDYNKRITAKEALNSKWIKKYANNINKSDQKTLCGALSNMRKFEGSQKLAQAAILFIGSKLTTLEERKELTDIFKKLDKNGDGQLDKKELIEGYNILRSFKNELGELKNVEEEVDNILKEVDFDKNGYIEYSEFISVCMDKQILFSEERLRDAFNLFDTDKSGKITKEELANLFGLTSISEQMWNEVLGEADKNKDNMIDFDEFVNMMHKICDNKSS

[18] = biological target: Plasmodium falciparum protein kinase 6 (PK6, PF3D7_1337100) (UniProt Q8IDW1); experiment: PfPK6 kinase inhibitors, biochemical, TCAMS library (AID 1159586); settings: recombinant PfPK6, Kinase-Glo ATP depletion luminescence
Chain of Plasmodium falciparum protein kinase 6 (PK6, PF3D7_1337100) (Q8IDW1 1-305): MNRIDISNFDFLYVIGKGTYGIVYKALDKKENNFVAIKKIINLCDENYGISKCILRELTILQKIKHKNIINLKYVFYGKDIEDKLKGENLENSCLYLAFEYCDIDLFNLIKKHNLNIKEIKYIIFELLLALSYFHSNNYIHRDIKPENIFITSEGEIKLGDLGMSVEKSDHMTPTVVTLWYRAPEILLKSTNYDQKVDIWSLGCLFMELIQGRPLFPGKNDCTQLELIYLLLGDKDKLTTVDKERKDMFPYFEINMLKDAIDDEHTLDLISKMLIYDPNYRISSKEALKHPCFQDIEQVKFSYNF

[19] = liver-stage malaria parasite load reduction – cell-based, known kinase inhibitor set, luminescence, hepatoma host viability (AID 624392); settings: Plasmodium liver stage in hepatoma cells, luciferase luminescence, concentration not given here; liver cell % of control: measured here: host liver cell viability; parasite % of control: stronger effect = lower value;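 also: infected cells incubated roughly two days before readout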

COc1cc(C(=O)OCCCN2CCCN(CCCOC(=O)c3cc(OC)c(OC)c(OC)c3)CC2)cc(OC)c1OC
inactive: parasite load remaining [1] 44% and 120% and 14% | inhibition [2] -3% | fluorescence ratio (interference) [3] 1 | nuclear beta-catenin stimulation ([4]; at 10 µM) 1.3% | viability decrease [6] 38.2% | tube area decrease [7] 4.6% | GLP1 secretion stimulation [8] 7.5% | viability decrease (inhibition) [11] 24%
1.7%: nuclear beta-catenin stimulation ([4]; stimulation, at 2 µM)
active: insulin secretion stimulation [5] 79.2% | inhibition of viability [9] 77.6% | viability decrease (inhibition) [10] 92.3%
47.9% and 91.2% and 76.5%: viability [1]

O=NN(CCCl)C(=O)NC1CCCCC1
78%: viability [1]
3.7%: nuclear beta-catenin stimulation ([4]; stimulation, at 2 µM)
active: tube area decrease [7] 56.7% | viability decrease (inhibition) [10] 57.8%
inactive: parasite load remaining [1] 11.7% | nuclear beta-catenin stimulation ([4]; at 10 µM) 11.8% | insulin secretion stimulation [5] -0.3% | viability decrease [6] 11.8% | GLP1 secretion stimulation [8] -0.1% | inhibition of viability [9] -0.2% | viability decrease (inhibition) [11] 3.5%

C[C@@H]1CN(c2c(F)c(N)c3c(=O)c(C(=O)O)cn(C4CC4)c3c2F)C[C@H](C)N1
-1.1%: nuclear beta-catenin stimulation ([4]; stimulation, at 2 µM)
inactive: parasite load remaining [1] 16.6% | nuclear beta-catenin stimulation ([4]; at 10 µM) -1.1% | insulin secretion stimulation [5] 2.1% | viability decrease [6] 13.2% | tube area decrease [7] -14.6% | GLP1 secretion stimulation [8] 0.3% | inhibition of viability [9] 23.4% | viability decrease (inhibition) [10] -0.6% | viability decrease (inhibition) [11] -18.8%
70%: viability [1]

CO[C@@H]1[C@@H](OC(N)=O)[C@@H](O)[C@H](Oc2ccc3c(O)c(NC(=O)c4ccc(O)c(CC=C(C)C)c4)c(=O)oc3c2C)OC1(C)C
73.9% and 88.8%: viability [1]
1.5%: nuclear beta-catenin stimulation ([4]; stimulation, at 2 µM)
inactive: parasite load remaining [1] 96.3% and 84% | nuclear beta-catenin stimulation ([4]; at 10 µM) -0.7% | insulin secretion stimulation [5] -0.3% | viability decrease [6] -78.9% | tube area decrease [7] -1.9% | GLP1 secretion stimulation [8] 0.7% | inhibition of viability [9] -1.6% | viability decrease (inhibition) [10] -22.2% | viability decrease (inhibition) [11] -21.8%

COc1ccccc1N1CCN(CC(O)COc2cccc3ccccc23)CC1 (stereo not given)
active: inhibition of viability [9] 64.7% | viability decrease (inhibition) [10] 92.1% | viability decrease (inhibition) [11] 59.3%
inactive: parasite load remaining [1] 54.9% and 58.6% and 42.9% | inhibition [2] -2% | fluorescence ratio (interference) [3] 1 | fluorescence ratio [12] 0.97 | inhibition [13] 5.15% | inhibition [14] 5.29% | fluorescence ratio [15] 0.89 | z-score [16] 1.13 | nuclear beta-catenin stimulation ([4]; at 10 µM) 1.5% | insulin secretion stimulation [5] 0.4% | viability decrease [6] 0.8% | tube area decrease [7] 35.4% | GLP1 secretion stimulation [8] 10%
1.7%: nuclear beta-catenin stimulation ([4]; stimulation, at 2 µM)
66.8% and 61.4% and 114%: viability [1]

Cc1cnc(C(=O)O)c[n+]1[O-]
inactive: parasite load remaining [1] 22.9% | nuclear beta-catenin stimulation ([4]; at 10 µM) 2.4% | insulin secretion stimulation [5] 3.6% | viability decrease [6] -16.5% | tube area decrease [7] 9.6% | GLP1 secretion stimulation [8] -4.7% | inhibition of viability [9] 3% | viability decrease (inhibition) [10] 14.8% | viability decrease (inhibition) [11] -0.8%
79.5%: viability [1]
1.1%: nuclear beta-catenin stimulation ([4]; stimulation, at 2 µM)

CCOC(=O)c1ncn2c1CN(C)C(=O)c1cc(F)ccc1-2
inactive: parasite load remaining [1] 6.63% and 66.3% | inhibition [2] -4% | fluorescence ratio (interference) [3] 1 | fluorescence ratio [12] 1.05 | inhibition [13] 1.98% | inhibition [14] -0.1% | fluorescence ratio [15] 0.99 | z-score [16] -0.197 | nuclear beta-catenin stimulation ([4]; at 10 µM) 0.8% | insulin secretion stimulation [5] 1.6% | viability decrease [6] -39.4% | tube area decrease [7] -3.4% | GLP1 secretion stimulation [8] 0.1% | inhibition of viability [9] 0.15% | viability decrease (inhibition) [10] 17.1% | viability decrease (inhibition) [11] 4%
73.1% and 107%: viability [1]
-0.7%: nuclear beta-catenin stimulation ([4]; stimulation, at 2 µM)

COc1cc2c(cc1OC)-c1cc(=Nc3c(C)cc(C)cc3C)n(C)c(=O)n1CC2
-0.6%: nuclear beta-catenin stimulation ([4]; stimulation, at 2 µM)
56.5%: viability [1]
inactive: parasite load remaining [1] 22.9% | inhibition [2] 1% | fluorescence ratio (interference) [3] 0.9 | nuclear beta-catenin stimulation ([4]; at 10 µM) 1.1% | insulin secretion stimulation [5] 1.3% | tube area decrease [7] -11.8% | GLP1 secretion stimulation [8] 12.7% | outcome [17] | outcome [18]
active: viability decrease [6] 91.5% | inhibition of viability [9] 71.2% | viability decrease (inhibition) [10] 120% | viability decrease (inhibition) [11] 66.5%

CNC[C@H](O)[C@@H](O)[C@H](O)[C@H](O)CO
-1.1%: nuclear beta-catenin stimulation ([4]; stimulation, at 2 µM)
224%: viability [1]
inactive: parasite load remaining [1] 64.5% | nuclear beta-catenin stimulation ([4]; at 10 µM) -1.8% | insulin secretion stimulation [5] 0.7% | viability decrease [6] -9.2% | tube area decrease [7] -17.1% | GLP1 secretion stimulation [8] 10.1% | inhibition of viability [9] 4.6% | viability decrease (inhibition) [10] 0.6% | viability decrease (inhibition) [11] 15.4%

COc1cc2c(Nc3ccc(Br)cc3F)ncnc2cc1OCC1CCN(C)CC1
-0.9%: nuclear beta-catenin stimulation ([4]; stimulation, at 2 µM)
42.4% and 45.4% and 52%: liver cell % of control [19]
inactive: parasite % of control [19] 0.285% and 8.38% and 117% | nuclear beta-catenin stimulation ([4]; at 10 µM) -0.3% | insulin secretion stimulation [5] 2.4% | viability decrease [6] -7.7% | tube area decrease [7] -0.5% | GLP1 secretion stimulation [8] 1.5% | inhibition of viability [9] -16% | viability decrease (inhibition) [10] -11.4% | viability decrease (inhibition) [11] -10.1% | outcome [18]

CCCCNc1c(C(=O)OCC)c(C)nc2c1cnn2CC
77.6%: viability [1]
inactive: parasite load remaining [1] 80.1% | inhibition [2] -5% | fluorescence ratio (interference) [3] 1 | nuclear beta-catenin stimulation ([4]; at 10 µM) -0.5% | insulin secretion stimulation [5] 6.8% | tube area decrease [7] 10.7% | GLP1 secretion stimulation [8] 3.7%
1.7%: nuclear beta-catenin stimulation ([4]; stimulation, at 2 µM)
active: viability decrease [6] 93.3% | inhibition of viability [9] 94.4% | viability decrease (inhibition) [10] 124% | viability decrease (inhibition) [11] 78.4%

Cc1[nH]cnc1CN1CCc2c(c3ccccc3n2C)C1=O
1.4%: nuclear beta-catenin stimulation ([4]; stimulation, at 2 µM)
87.6%: viability [1]
inactive: parasite load remaining [1] 109% | fluorescence ratio [12] 0.99 | inhibition [13] -8.32% | inhibition [14] -4.72% | fluorescence ratio [15] 0.96 | z-score [16] 0.471 | nuclear beta-catenin stimulation ([4]; at 10 µM) 1.1% | insulin secretion stimulation [5] 0.5% | viability decrease [6] 10.2% | tube area decrease [7] 19.5% | GLP1 secretion stimulation [8] 5.1% | inhibition of viability [9] -1.8% | viability decrease (inhibition) [10] 42.2% | viability decrease (inhibition) [11] 23.8%
